This is part of a sample that, as a whole, favours compounds with a hit. Of some 83,000 tested, about 20% had one in any assay.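 Percent growth is the endpoint: 0 to 100 indicates growth inhibition (40 means 60% inhibition), 0 means no net growth, and negative values indicate cell death.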 Calls of active or inactive are those of the source. The calls were made as follows: active = growth percent below 10; inactive = the rest.
Tests used:
Assay in all cases: NCI-60 one-dose screen, 48 h (100 = growth as untreated, 0 = no growth, -100 = all killed)
Conditions in all cases: 10 µM unless noted
DU-145 prostate = test system: DU-145 prostate
K-562 leukemia = test system: K-562 leukemia
MALME-3M melanoma = test system: MALME-3M melanoma
MDA-MB-231 breast = test system: MDA-MB-231 breast
RXF 393 renal = test system: RXF 393 renal
SF-268 CNS = test system: SF-268 CNS
SF-295 CNS = test system: SF-295 CNS
SF-539 CNS = test system: SF-539 CNS
UACC-257 melanoma = test system: UACC-257 melanoma
M14 melanoma = test system: M14 melanoma
HCT-15 colon = test system: HCT-15 colon
HT29 colon = test system: HT29 colon
SNB-19 CNS = test system: SNB-19 CNS
U251 CNS = test system: U251 CNS
PC-3 prostate = test system: PC-3 prostate
SK-MEL-5 melanoma = test system: SK-MEL-5 melanoma
LOX IMVI melanoma = test system: LOX IMVI melanoma
SK-MEL-28 melanoma = test system: SK-MEL-28 melanoma
UACC-62 melanoma = test system: UACC-62 melanoma

Measured: growth

C/C(Cc1ccc(Cl)cc1)=C(\c1ccc(OCCN2CCCCCC2)cc1)c1ccc(OC(=O)Cc2ccccc2)cc1
inactive: DU-145 prostate 75.9% | MALME-3M melanoma 69.5% | MDA-MB-231 breast 82.4% | RXF 393 renal 53.6% | SF-268 CNS 60.2% | SF-295 CNS 90.4% | SF-539 CNS 81.5% | UACC-257 melanoma 89.3% | M14 melanoma 21.8% | HCT-15 colon 32.6% | SNB-19 CNS 74.4% | U251 CNS 42.5% | PC-3 prostate 54.2% | SK-MEL-5 melanoma 84.1% | LOX IMVI melanoma 78.3% | SK-MEL-28 melanoma 71.3%
active: K-562 leukemia 1.27% | HT29 colon 9.8%

O=C1/C(=C/c2ccccc2)CN(CCC(=O)N2C/C(=C\c3ccccc3)C(=O)/C(=C/c3ccccc3)C2)C/C1=C\c1ccccc1
inactive: DU-145 prostate 87.6% | K-562 leukemia 11.6% | MALME-3M melanoma 101% | MDA-MB-231 breast 75.2% | RXF 393 renal 57.4% | SF-268 CNS 66.6% | SF-295 CNS 90.7% | SF-539 CNS 90.9% | UACC-257 melanoma 93.8% | M14 melanoma 52.4% | HCT-15 colon 18.8% | SNB-19 CNS 52.9% | PC-3 prostate 51.3% | SK-MEL-5 melanoma 60.5% | UACC-62 melanoma 70.2% | SK-MEL-28 melanoma 91.9%
active: HT29 colon -13.5% | U251 CNS 8.91%

COc1ccc(-c2nn(-c3ccccc3)cc2/C=C/C(=O)OCc2cn(-c3ccc(F)c(Cl)c3)nn2)cc1
inactive: DU-145 prostate 97.2% | K-562 leukemia 69.7% | MALME-3M melanoma 59% | MDA-MB-231 breast 56.9% | RXF 393 renal 68.4% | SF-268 CNS 77.4% | SF-295 CNS 97.3% | SF-539 CNS 98.7% | UACC-257 melanoma 92.9% | M14 melanoma 97.6% | HCT-15 colon 88.5% | HT29 colon 103% | SNB-19 CNS 85% | U251 CNS 101% | PC-3 prostate 60.5% | SK-MEL-5 melanoma 83.3% | UACC-62 melanoma 80% | LOX IMVI melanoma 78.9% | SK-MEL-28 melanoma 115%

COc1ccccc1/C=C(/C(=O)c1ccccc1)c1ccccc1
inactive: DU-145 prostate 110% | K-562 leukemia 86.6% | MALME-3M melanoma 135% | MDA-MB-231 breast 98.6% | RXF 393 renal 105% | SF-268 CNS 97.8% | SF-295 CNS 104% | SF-539 CNS 106% | UACC-257 melanoma 93.4% | M14 melanoma 101% | HCT-15 colon 93.4% | HT29 colon 110% | SNB-19 CNS 90.8% | U251 CNS 96.4% | SK-MEL-5 melanoma 99.1% | UACC-62 melanoma 82.4% | LOX IMVI melanoma 87.8%

S=c1[nH]nc(CSc2ncnc3c2c(-c2ccccc2)cn3-c2ccc(Cl)cc2)o1
inactive: DU-145 prostate 106% | K-562 leukemia 92.3% | MALME-3M melanoma 98.5% | MDA-MB-231 breast 94.3% | RXF 393 renal 125% | SF-268 CNS 97.5% | SF-295 CNS 102% | SF-539 CNS 94.7% | UACC-257 melanoma 105% | M14 melanoma 100% | HCT-15 colon 117% | HT29 colon 107% | SNB-19 CNS 94.6% | U251 CNS 93.8% | PC-3 prostate 88.1% | SK-MEL-5 melanoma 104% | UACC-62 melanoma 89.1% | LOX IMVI melanoma 90.2% | SK-MEL-28 melanoma 115%

O=C(CN1CCN(c2cc3c(cc2F)c(=O)c(C(=O)O)cn3C2CC2)CC1)Nc1cc(=O)[nH]c(=O)[nH]1
inactive: DU-145 prostate 112% | K-562 leukemia 103% | MALME-3M melanoma 95.3% | MDA-MB-231 breast 102% | RXF 393 renal 94.4% | SF-268 CNS 100% | SF-295 CNS 86.8% | SF-539 CNS 96.6% | UACC-257 melanoma 103% | M14 melanoma 89.2% | HCT-15 colon 96.1% | HT29 colon 102% | SNB-19 CNS 97.4% | U251 CNS 106% | PC-3 prostate 99% | SK-MEL-5 melanoma 98.9% | UACC-62 melanoma 96% | LOX IMVI melanoma 101% | SK-MEL-28 melanoma 101%

CC(C)C1=C[C@@]23CC[C@@H]4[C@](C)(CCC[C@@]4(C)C(=O)OCC#CCN4CCCC4)[C@H]2C[C@@H]1[C@H]1C(=O)OC(=O)[C@H]13
inactive: DU-145 prostate 89.2% | K-562 leukemia 68.5% | MALME-3M melanoma 89.6% | MDA-MB-231 breast 98.3% | RXF 393 renal 110% | SF-268 CNS 93.1% | SF-295 CNS 97.3% | SF-539 CNS 92.1% | UACC-257 melanoma 96.5% | M14 melanoma 96.6% | HCT-15 colon 90.6% | HT29 colon 90.7% | SNB-19 CNS 97.4% | U251 CNS 100% | PC-3 prostate 77.8% | SK-MEL-5 melanoma 91.3% | UACC-62 melanoma 82.1% | LOX IMVI melanoma 89.1% | SK-MEL-28 melanoma 101%

CN1CCN(Cc2ccc(NC(=O)c3cncc(C#Cc4cnc(N)c5cccnc45)c3)cc2C(F)(F)F)CC1
inactive: DU-145 prostate 24.6% | SF-268 CNS 26.3% | SF-295 CNS 12.7% | UACC-257 melanoma 18.8% | HCT-15 colon 22.9% | SNB-19 CNS 39.8% | U251 CNS 33.9% | PC-3 prostate 29.3%
active: K-562 leukemia 1.39% | MALME-3M melanoma -56.8% | MDA-MB-231 breast -20% | RXF 393 renal -18.2% | SF-539 CNS -28.3% | M14 melanoma -18.8% | HT29 colon 7.8% | SK-MEL-5 melanoma -23.6% | UACC-62 melanoma -47.6% | SK-MEL-28 melanoma -2.55%

C=C1CC2(OC1=O)C(=O)N(CCCCCCCN1C(=O)C3(CC(=C)C(=O)O3)c3ccccc31)c1ccccc12 (configuration not stated)
inactive: DU-145 prostate 58.2% | SF-268 CNS 60.3% | SF-295 CNS 82.6% | SF-539 CNS 16.9% | UACC-257 melanoma 65% | M14 melanoma 36.5% | SNB-19 CNS 67.9% | U251 CNS 36.5% | PC-3 prostate 45.7% | SK-MEL-5 melanoma 61.3%
active: K-562 leukemia 5% | MALME-3M melanoma -61.4% | MDA-MB-231 breast -9.65% | RXF 393 renal -32.8% | HCT-15 colon -19.6% | HT29 colon -17.4% | LOX IMVI melanoma -82.5% | SK-MEL-28 melanoma 9.63%

Cc1cc(N/N=C/c2nc(-c3ccc(Cl)cc3)oc2C)c2cc(Cl)ccc2n1
active: K-562 leukemia -15.8% | MALME-3M melanoma -14.2% | M14 melanoma 8.84% | HCT-15 colon -52.6% | HT29 colon -51.2% | U251 CNS -54.5% | LOX IMVI melanoma -66.7%
inactive: DU-145 prostate 34.3% | MDA-MB-231 breast 63.8% | RXF 393 renal 83.3% | SF-268 CNS 74.8% | SF-295 CNS 98.6% | SF-539 CNS 69.5% | UACC-257 melanoma 101% | SNB-19 CNS 29.3% | PC-3 prostate 67% | SK-MEL-5 melanoma 95.1% | UACC-62 melanoma 29.7% | SK-MEL-28 melanoma 10.3%

COc1ccc(S(=O)(=O)NCCCNc2cc(-c3c(-c4cccc(OC)c4)nc4sccn34)ccn2)cc1
active: SK-MEL-5 melanoma -10.9%
inactive: DU-145 prostate 46.4% | K-562 leukemia 25.6% | MALME-3M melanoma 66.1% | MDA-MB-231 breast 46.8% | RXF 393 renal 56% | SF-268 CNS 44.9% | SF-295 CNS 40.5% | SF-539 CNS 61.9% | UACC-257 melanoma 53.3% | M14 melanoma 45% | HCT-15 colon 35.7% | HT29 colon 35% | SNB-19 CNS 62.7% | U251 CNS 59.4% | PC-3 prostate 26.9% | LOX IMVI melanoma 46.6% | SK-MEL-28 melanoma 65.5%

CSc1nc2sc3c(c2c(=O)n1-c1ccc(C(C)C)cc1)CCC(=O)C3
active: K-562 leukemia 2.37% | MALME-3M melanoma 2.52% | MDA-MB-231 breast -17.1% | RXF 393 renal -2.94% | SF-295 CNS 4.21% | SF-539 CNS -22.1% | HCT-15 colon -15.9% | SNB-19 CNS 9.58% | U251 CNS -80% | PC-3 prostate -6.64% | SK-MEL-5 melanoma -79.9% | UACC-62 melanoma -20.8% | LOX IMVI melanoma -39.6%
inactive: DU-145 prostate 40.5% | SF-268 CNS 18.9% | UACC-257 melanoma 84.7% | M14 melanoma 10.1% | HT29 colon 11.4% | SK-MEL-28 melanoma 28.7%

COc1ccc(C/C(C)=C(\c2ccc(OCCN3CCCCCC3)cc2)c2ccc(OC(=O)C3CCCCC3)cc2)cc1
active: K-562 leukemia 9.51% | HT29 colon -31.8%
inactive: DU-145 prostate 72.4% | MALME-3M melanoma 66% | MDA-MB-231 breast 67.6% | RXF 393 renal 60.4% | SF-268 CNS 64.2% | SF-295 CNS 86.1% | SF-539 CNS 74.7% | UACC-257 melanoma 77.5% | M14 melanoma 73.1% | HCT-15 colon 38.7% | SNB-19 CNS 63.3% | U251 CNS 44.1% | PC-3 prostate 50.7% | SK-MEL-5 melanoma 65.4% | UACC-62 melanoma 63.5% | LOX IMVI melanoma 66.8% | SK-MEL-28 melanoma 66.9%

COc1ccc(S(=O)(=O)NCCCNc2nccc(-c3c(-c4cccc(N)c4)nc4sccn34)n2)cc1
active: MDA-MB-231 breast -61.7%
inactive: DU-145 prostate 92.1% | K-562 leukemia 69.7% | MALME-3M melanoma 103% | RXF 393 renal 96.1% | SF-268 CNS 87.6% | SF-295 CNS 102% | SF-539 CNS 101% | UACC-257 melanoma 113% | M14 melanoma 80.8% | HCT-15 colon 89.2% | HT29 colon 59.7% | SNB-19 CNS 110% | U251 CNS 106% | PC-3 prostate 81.4% | SK-MEL-5 melanoma 81.3% | UACC-62 melanoma 53% | LOX IMVI melanoma 96.4% | SK-MEL-28 melanoma 93.1%

NS(=O)(=O)c1ccc(-n2ncc3c(=O)[nH]c(CN4CCN(c5cc6c(cc5F)c(=O)c(C(=O)O)cn6C5CC5)CC4)nc32)cc1
inactive: DU-145 prostate 110% | K-562 leukemia 95.8% | MALME-3M melanoma 105% | MDA-MB-231 breast 85.8% | RXF 393 renal 98.2% | SF-268 CNS 91.6% | SF-295 CNS 91.8% | SF-539 CNS 97% | UACC-257 melanoma 105% | M14 melanoma 92.9% | HCT-15 colon 89.7% | HT29 colon 101% | SNB-19 CNS 94.9% | U251 CNS 102% | PC-3 prostate 82.5% | SK-MEL-5 melanoma 96.7% | UACC-62 melanoma 74% | LOX IMVI melanoma 97.2% | SK-MEL-28 melanoma 93.5%

CC1=CC(=O)CC(C)(C)[C@@]1(O)/C=C/[C@@H](C)O
inactive: DU-145 prostate 108% | K-562 leukemia 115% | MALME-3M melanoma 102% | MDA-MB-231 breast 93.3% | RXF 393 renal 93.3% | SF-268 CNS 98.1% | SF-295 CNS 91.5% | SF-539 CNS 102% | UACC-257 melanoma 89.1% | M14 melanoma 102% | HCT-15 colon 89.4% | HT29 colon 112% | SNB-19 CNS 97.7% | U251 CNS 90.8% | PC-3 prostate 101% | SK-MEL-5 melanoma 97.4% | UACC-62 melanoma 99.7% | LOX IMVI melanoma 93.7% | SK-MEL-28 melanoma 108%

From PubChem BioAssay (NCI)
